# Experimental data reported in PubChem BioAssay (Tox21).
# Several values for one entry are separate records, joined by “and”; a condition that tells them apart may be missing. Equal values may be shown once. Records with an inconclusive call do not appear. A call without a number means that no potency is given here. A structure can be active in one record and inactive in another. Activity calls are given as the source filed them. Unless noted, calls follow the shape of the dose curve; as a rule, active = well fitted curve in the direction sought with a large enough effect in the repeat runs; inconclusive = weak or mixed curves; inactive = no such curve, though single readings can be large; an effect the other way counts as inactive or inconclusive.
# Tests used:
# [1] = qHTS assay to identify small molecule antagonists of the estrogen receptor alpha (ER-alpha) signaling pathway using the BG1 cell line in the presence of 0.1 nM 17-beta-estradiol - cell viability counter screen (AID 1259241); also: nearly all actives have a fitted effect of over 40% in size; also: potency is read from the fitted curve at half-maximal effect
# Outline: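 Viability in VM7Luc4E2 cells after 22 hr compound exposure under 0.1 nM 17beta-estradiol stimulation, by CellTiter-Fluor.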
# [2] = qHTS assay to identify small molecule antagonists of the androgen receptor (AR) signaling pathway using the MDA cell line in the presence of 0.5 nM R1881 - cell viability counter screen (AID 1259242); also: nearly all actives have a fitted effect of over 45% in size
# Outline: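 MDA-kb2 cells (MMTV-luciferase, AR/GR responsive) were treated with compounds plus 0.5 nM R1881 (final) for 16 hr at 37C, 0% CO2. Viability was then read in the same wells as live-cell protease fluorescence (CellTiter-Fluor, 30 min).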
# [3] = target: Estrogen receptor (Homo sapiens) (UniProt P03372); assay: qHTS assay to identify small molecule antagonists of the estrogen receptor alpha (ER-alpha) signaling pathway using the BG1 cell line in the presence of 0.1 nM 17-beta-estradiol (AID 1259244); also: nearly all actives have a fitted effect of over 50% in size; also: potency is read from the fitted curve at half-maximal effect
# Outline: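 VM7Luc4E2 cells (endogenous full-length ER-alpha, 4×ERE-luciferase), kept 5 days in phenol red-free, charcoal-stripped FBS medium; 4,000 cells/well. Compounds added with 0.1 nM (final) 17beta-estradiol, 22 hr at 37C; luminescence read with ONE-Glo after 30 min.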
# [4] = qHTS assay to identify small molecule phospholipidosis (PLD) inducers (AID 1259344; active = well fitted curve in the direction sought with a large enough effect; an effect the other way counts as inactive or inconclusive)
# Outline: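 Quantitative HTS in HepG2: compound plus LipidTOX Red dye for 24 h, paraformaldehyde fixation with Hoechst 33342, widefield high-content imaging; amiodarone as positive and DMSO as negative control.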
# [5] = qHTS assay to identify small molecule HDAC inhibitors (AID 1259364); also: nearly all actives have a fitted effect of over 45% in size; also: potency is read from the fitted curve at half-maximal effect
# Outline: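 Wild-type HCT-116 cells, plated overnight at 37 C, exposed to compounds 2 hr at 37 C; luminogenic HDAC-Glo substrate then added 30 min at room temperature. Luminescence reports relative endogenous class I/II HDAC activity.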
# [6] = qHTS assay to identify small molecule HDAC inhibitors - cell viability counter screen (AID 1259365); also: nearly all actives have a fitted effect of over 50% in size; also: potency is read from the fitted curve at half-maximal effect
# Outline: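 Cytotoxicity was gauged in wild-type HCT-116 cells after a brief 2hr treatment with DMSO-dissolved compounds at 37C and 5% CO2, using CellTiter-Glo luminescence developed for 30min at room temperature.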
# [7] = qHTS assay to identify small molecule agonists of the sonic hedgehog signaling (Shh) pathway - cell viability counter screen (AID 1259366); also: nearly all actives have a fitted effect of over 50% in size; also: potency is read from the fitted curve at half-maximal effect
# Outline: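 Stable Gli1-Luc NIH/3T3 clone, 2,000 cells/well. Compound exposure 24hr at 37C. Read-out: CellTiter-Fluor fluorescence.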
# [8] = qHTS assay to identify small molecule antagonists of the sonic hedgehog signaling (Shh) pathway - cell viability counter screen (AID 1259367); also: nearly all actives have a fitted effect of over 55% in size; also: potency is read from the fitted curve at half-maximal effect
# Outline: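 Seed 3T3 Gli1-Luc cells at 2,000 per well; incubate 4 hr; add compound in DMSO, then conditioned medium; incubate at 37C with 5% CO2; add CellTiter-Fluor after 23 hr; read fluorescence 1 hr later.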
# [9] = qHTS assay to identify small molecule agonists of the sonic hedgehog signaling (Shh) pathway (AID 1259368; calls by dose curve;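 also: NIH/3T3-derived 3T3Gli1-Luc cells carrying a stable Gli1-driven firefly luciferase reporter; series mostly up to about 92 µM; nearly all actives have a fitted effect of over 15% in size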)
# Outline: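 NIH/3T3-derived 3T3Gli1-Luc cells with stably integrated Gli1-driven firefly luciferase, 2,000 cells/well, compounds added after 4 hr. Incubated 24 hr at 37C, 5% CO2; luminescence read after 30 min with luciferase reagent at room temperature.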
# [10] = target: Androgen receptor (Homo sapiens) (UniProt P10275); assay: qHTS assay to identify small molecule antagonists of the androgen receptor (AR) signaling pathway using the MDA cell line in the presence of 0.5 nM R1881 (AID 1259243); also: potency is read from the fitted curve at half-maximal effect; nearly all actives have a fitted effect of over 50% in size
# Outline: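 MDA-kb2 cells (MMTV-luciferase, responsive to AR and GR) at 3,000/well, rested 5 h at 37C, 0% CO2, then given compounds plus 0.5 nM R1881 (final) for 16 hr. Luciferase read with ONE-Glo after 30 min at room temperature.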
# Sequence of Androgen receptor (Homo sapiens) (P10275 whole entry, looked up): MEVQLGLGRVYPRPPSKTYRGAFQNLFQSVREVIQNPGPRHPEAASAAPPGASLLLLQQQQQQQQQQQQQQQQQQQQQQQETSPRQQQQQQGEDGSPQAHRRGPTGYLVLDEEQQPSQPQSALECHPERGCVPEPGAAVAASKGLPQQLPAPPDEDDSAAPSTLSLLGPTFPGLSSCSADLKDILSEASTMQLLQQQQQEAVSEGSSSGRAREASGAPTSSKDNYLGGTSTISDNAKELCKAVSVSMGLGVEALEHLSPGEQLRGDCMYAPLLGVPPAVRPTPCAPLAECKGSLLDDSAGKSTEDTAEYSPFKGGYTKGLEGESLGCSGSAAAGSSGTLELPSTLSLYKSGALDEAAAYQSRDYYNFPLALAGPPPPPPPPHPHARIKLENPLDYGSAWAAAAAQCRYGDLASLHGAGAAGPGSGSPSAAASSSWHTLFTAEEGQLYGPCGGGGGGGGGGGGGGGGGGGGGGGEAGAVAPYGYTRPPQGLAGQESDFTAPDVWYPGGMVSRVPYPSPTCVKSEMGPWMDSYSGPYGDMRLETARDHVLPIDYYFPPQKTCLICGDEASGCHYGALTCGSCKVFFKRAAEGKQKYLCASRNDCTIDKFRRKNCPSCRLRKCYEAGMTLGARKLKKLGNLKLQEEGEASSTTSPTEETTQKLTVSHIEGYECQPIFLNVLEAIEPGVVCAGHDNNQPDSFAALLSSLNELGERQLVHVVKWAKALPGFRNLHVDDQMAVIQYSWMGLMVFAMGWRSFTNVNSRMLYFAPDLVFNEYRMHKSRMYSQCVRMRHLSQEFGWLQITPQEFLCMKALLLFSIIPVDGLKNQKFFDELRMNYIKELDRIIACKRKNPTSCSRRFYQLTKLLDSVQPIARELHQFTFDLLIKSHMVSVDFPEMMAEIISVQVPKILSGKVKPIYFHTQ
# Sequence of Estrogen receptor (Homo sapiens) (P03372 whole entry, looked up): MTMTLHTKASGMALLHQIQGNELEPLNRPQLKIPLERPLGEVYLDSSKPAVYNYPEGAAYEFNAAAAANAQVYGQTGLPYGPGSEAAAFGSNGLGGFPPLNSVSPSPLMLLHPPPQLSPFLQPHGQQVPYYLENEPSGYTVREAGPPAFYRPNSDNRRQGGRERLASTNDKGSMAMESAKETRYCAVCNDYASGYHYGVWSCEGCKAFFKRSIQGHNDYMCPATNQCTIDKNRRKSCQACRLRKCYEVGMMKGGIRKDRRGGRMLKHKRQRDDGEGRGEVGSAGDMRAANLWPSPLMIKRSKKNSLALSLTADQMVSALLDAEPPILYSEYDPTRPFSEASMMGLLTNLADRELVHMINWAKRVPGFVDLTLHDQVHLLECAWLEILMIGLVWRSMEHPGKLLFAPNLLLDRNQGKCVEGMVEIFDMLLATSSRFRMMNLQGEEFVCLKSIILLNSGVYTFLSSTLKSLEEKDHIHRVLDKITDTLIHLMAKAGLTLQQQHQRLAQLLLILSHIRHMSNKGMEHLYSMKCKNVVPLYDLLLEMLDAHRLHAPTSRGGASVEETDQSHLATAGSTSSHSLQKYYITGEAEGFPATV
Structure (SMILES),Potency [1],Potency [2],Potency [3],outcome [4],Potency [5],Potency [6],Potency [7],Potency [8],outcome [9],Potency [10]
CCNc1nc(Cl)nc(NCC)n1,inactive,inactive,inactive,inactive,inactive,inactive,inactive,inactive,inactive,–
CC[n+]1ccccc1,inactive,–,–,–,inactive,inactive,inactive,inactive,inactive,–
O=C(O)c1nc(Cl)ccc1Cl,inactive,inactive,inactive,–,inactive,inactive,inactive,inactive,inactive,–
COc1ccccc1N,–,inactive,–,–,inactive,inactive,inactive,inactive,inactive,–
CCCC[n+]1ccc(C)cc1,inactive,–,–,–,inactive,inactive and 60.8 µM (active),inactive and 60.8 µM (active),inactive and 60.8 µM (active),inactive,–
CC[N+]1(C)CCCC1,inactive,inactive,–,–,inactive,inactive,inactive,inactive,inactive,–
CCCCn1cc[n+](C)c1C,inactive,–,–,–,inactive,inactive,inactive,inactive,inactive,–
CC(Cl)(Cl)C(=O)O,inactive,–,inactive,–,inactive,inactive,inactive,inactive,inactive,–
Nc1ccccc1,inactive,inactive,–,inactive,inactive,inactive,inactive,inactive,inactive,–
COP(=O)(OC)OC=C(Cl)Cl,–,inactive,inactive,inactive,inactive,inactive,inactive,inactive,inactive,–
CCCC[n+]1ccccc1C,–,inactive,–,–,inactive,inactive,inactive,inactive,inactive,–
CCCCCCCCCCCC(=O)O,inactive,–,–,–,inactive,inactive,inactive,inactive,inactive,–
O=C(O)CC(O)(CC(=O)O)C(=O)O,inactive,–,–,–,inactive,inactive,inactive,inactive,inactive,–
C[C@]12CCC(=O)C=C1CC[C@@H]1[C@@H]2CC[C@]2(C)C(=O)CC[C@@H]12,inactive,–,inactive,–,inactive,inactive,inactive,60.1 µM (active) and inactive,inactive,–
Nc1ccc(-c2ccc(N)cc2)cc1,inactive,inactive,inactive,–,inactive,inactive,inactive,inactive,inactive,–
O=C(O)C(Cl)Cl,–,inactive,inactive,inactive,inactive,inactive,inactive,inactive,inactive,–
CN(C)[C@@H]1C(=O)C(C(N)=O)=C(O)[C@@]2(O)C(=O)C3=C(O)c4c(O)cccc4[C@@](C)(O)[C@H]3[C@H](O)[C@@H]12,inactive,–,–,inactive,inactive,inactive,inactive,inactive,inactive,–
CCCC[N+]1(C)CCCC1,inactive,inactive,–,–,inactive,inactive,inactive,inactive,inactive,–
CCCn1cc[n+](C)c1,inactive,–,–,–,inactive,inactive,inactive,inactive,inactive,–
O=S(=O)(O)O,inactive,inactive,–,–,inactive,inactive,inactive,inactive,inactive,–
CCCC[n+]1ccccc1,–,inactive,–,–,inactive,inactive,inactive,inactive,inactive,–
C1CCC(NC2CCCCC2)CC1,–,inactive,inactive,inactive,inactive,inactive,inactive,inactive,inactive,–
O=C(O)C(Cl)(Cl)Cl,inactive,inactive,–,inactive,inactive,inactive,inactive,inactive,inactive,–
O=C(O)COc1ccc(Cl)cc1Cl,inactive,inactive,–,–,inactive,inactive,inactive,inactive,inactive,–
Oc1ccccc1-c1ccccc1,–,inactive,inactive,inactive,inactive,inactive,inactive,inactive,inactive,–
Nc1ccc(Cl)cc1,inactive,–,inactive,–,inactive and 27.8 µM (active),inactive,inactive,inactive,inactive,–
CC(=O)[O][Hg][c]1ccccc1,4.81 µM (active) and 9.69 µM (active) and 11.9 µM (active),–,2.71 µM (active) and 6.86 µM (active) and 8.41 µM (active),inactive,21.5 µM (active) and 8.63 µM (active) and 13.3 µM (active),3.82 µM (active) and 6.11 µM (active) and 16.8 µM (active),606 nM (active) and 1.37 µM (active) and 1.5 µM (active),1.08 µM (active) and 2.17 µM (active) and 1.33 µM (active),inactive,606 nM (active) and 2.43 µM (active) and 1.19 µM (active)
CCOP(=S)(OCC)Oc1ccc2c(C)c(Cl)c(=O)oc2c1,inactive,–,–,inactive,inactive and 11.9 µM (active),inactive,inactive,inactive,inactive,–
